# Bioassay records (PubChem BioAssay)
# Kir21 inh = inhibitors of mouse Kir2.1 inward-rectifier potassium channel; Inward rectifier potassium channel 2 (Mus musculus), P35561; HEK293-Kir2.1, FluxOR thallium flux fluorescence; hits give low values; B-score at 10 µM; hit rate 0.85% among 310,000; AID 1672, 2009;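 active = fluorescence ratio B-score at or below minus 3 SD of library scores, with starting-brightness B-score within 2 SD, cut at about -4.2 in these data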;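 note: channel flux triggered by added potassium and thallium sulfate stimulus; B-score of peak minus minimum fluorescence over baseline after thallium stimulus; more negative B-score means stronger Kir2.1 block with less thallium influx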
# Target sequence (P35561 whole entry, looked up): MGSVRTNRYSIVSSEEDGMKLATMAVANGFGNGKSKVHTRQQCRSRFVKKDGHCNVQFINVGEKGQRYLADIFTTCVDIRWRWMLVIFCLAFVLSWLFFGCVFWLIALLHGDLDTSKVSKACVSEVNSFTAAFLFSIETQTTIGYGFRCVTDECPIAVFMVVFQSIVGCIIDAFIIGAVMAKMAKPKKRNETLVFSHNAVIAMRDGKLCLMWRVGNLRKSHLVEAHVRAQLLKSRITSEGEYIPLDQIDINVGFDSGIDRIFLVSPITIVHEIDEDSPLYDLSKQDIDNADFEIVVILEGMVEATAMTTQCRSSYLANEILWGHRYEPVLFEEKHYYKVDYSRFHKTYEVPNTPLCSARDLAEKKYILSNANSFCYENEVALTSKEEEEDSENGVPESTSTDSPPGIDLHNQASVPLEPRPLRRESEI
# ANO1 activ = TMEM16A chloride channel activators or potentiators, primary screen, cell-based, HTS; Anoctamin-1 (Mus musculus), Q8BHY3; HEK293 TMEM16A/YFP-H148Q/I152L, iodide quench fluorescence; hits give low values; B-score at 10 µM; hit rate 0.3% among 340,000; AID 623877, 2012;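 active = fluorescence-ratio B-score plate-corrected deviation score at least 3 library SD below zero, with starting fluorescence score within 5 deviations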;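 note: channel opened by trigger with iodide after compound preincubation; score built on the fluorescence ratio of max minus min over baseline; more negative score means more quench and so TMEM16A activation or potentiation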
# CHT block = inhibitors of human choline transporter CHT. B-score at 10 µM. High affinity choline transporter 1 (Homo sapiens), Q9GZV3. hit rate 0.86% among 310,000. CHT-expressing cells, membrane potential dye, choline response; hits give low values;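 active = B-score over 3 SD under the library average, and starting fluorescence ratio not unusually high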;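 note: choline stimulus applied at its EC90 after an EC20 pre-addition; B-score computed on integrated fluorescence ratio after choline addition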
# GPR7 antag = GPR7 receptor antagonists, primary screen, cell-based, fluorescence, single concentration; GPR7-expressing cells, fluorescence antagonist assay; AID 1861, 2009; Neuropeptides B/W receptor type 1 (Homo sapiens), P48145; inhibition, % at 4.4 µM; hit rate 1.1% among 290,000; in the data active = inhibition above about 16%, passing the limit was not always enough;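 note: cells stimulated with the agonist NPW; 0% = agonist with vehicle and 100% = vehicle without agonist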
# CHT PAM = CHT positive allosteric modulators, primary screen, cell-based, membrane potential dye, choline EC20. CHT-expressing cells; hits give high values; LV-AA mutant CHT in HEK293 cells. B-score at 10 µM. hit rate 0.49% among 310,000. AID 488977, 2010;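 active = initial fluorescence not abnormally high and integrated response B-score, plate-corrected, over 3 SD above library mean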
# TMEM16A inh = TMEM16A chloride channel inhibitors, primary screen, cell-based, HTS; hit rate 1.2% among 310,000; normalized B-score (activity score, 25-100; higher = stronger inhibition) at 10 µM; HEK293 TMEM16A/YFP iodide influx fluorescence, ionomycin; AID 588511, 2011; Anoctamin-1 (Mus musculus), Q8BHY3;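 active = ratio plate-corrected score three or more library SD toward inhibition, starting fluorescence score within five deviations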;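 note: score derived from kinetic fluorescence span divided by baseline fluorescence per well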
# CHT block conf = CHT inhibitors, confirmation, cell-based, membrane potential dye, duplicate; shares compounds with CHT block; CHT-expressing cells, choline membrane potential dye; LV-to-AA substituted CHT, HEK293 cells; CHT activity remaining % of control (hits give low values), % at 10 µM; hit rate 70% among 2,400; AID 493221, 2011;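 active = choline transporter activity left, mean of duplicates at 10 µM, below buffer-only control mean minus 3 SD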;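 note: depolarization triggered by choline at its EC90 following an EC20 pre-addition; 0% = hemicholinium-3 full block and 100% = buffer-only control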
# HEK293 MPD ctr = membrane potential effects in parental HEK293, counter-screen for CHT inhibitor project, cell-based, membrane potential dye; AID 493222, 2011; shares compounds with CHT block; choline response; active = decrease or increase beyond buffer ±3SD; hit rate 4% among 2,400; membrane potential ratio readout (active if shifted either direction beyond buffer ±3SD; no single direction) at 10 µM;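 note: parental cells lack the transporter so any hit is non-specific; ratio is peak minus trough fluorescence over baseline after EC90 choline challenge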
# Active calls of the source: *; i = inactive; · = no result given. This is a sample that favours compounds with a hit; in the whole collection about 3.7% have one here.
SMILES,Kir21 inh,ANO1 activ,CHT block,GPR7 antag,CHT PAM,TMEM16A inh,CHT block conf,HEK293 MPD ctr
CN=c1scc(-c2ccc([N+](=O)[O-])cc2)n1/N=C/c1ccco1,-2.4,i,i,-3,i,i,·,·
CC(=O)Nc1ccc(S(=O)(=O)NC2=C(N3CCN(Cc4ccccc4)CC3)C(=O)c3ccccc3C2=O)cc1,0.09,i,-6.2*,1,i,i,41%*,2.3*
Cc1nn(-c2ccccc2)c2[nH]c(=O)cc(C(F)(F)F)c12,1.9,i,-5.2*,-5,i,i,37%*,i
S=c1[nH]c2cc(Cl)ccc2s1,1.9,i,-5*,-1,i,i,54%*,i
COC(=O)CCCCCCCCCC[N+]1(C)CCCCC1,-0.65,i,-5.1*,-3,i,i,42%*,i
CCSC1=C(C#N)C2(CCCC2)C(C#N)=C(N)N1,-1.7,·,i,-2,i,i,·,·
NS(=O)(=O)c1ccc(CNc2ccc3ccccc3n2)cc1,-0.31,i,-9.3*,-4,i,i,21%*,i
CCn1c(SCc2nc(-c3ccccc3)no2)nnc1-c1ccco1,-0.01,i,-5.2*,3,i,i,55%*,i
Cc1ccccc1Nc1c(-c2ccncc2)nc2ccc(Br)cn12,1,i,-6.9*,-6,i,i,51%*,i
Cc1ccc(NC(=S)NCc2cccs2)cc1,0.5,i,i,5,i,i,·,·
CCCCNC(=O)Nc1c(C(=O)OC)[nH]c2ccc(C)cc12,-1.3,i,-6.9*,-4,i,i,i,i
O=C(Nc1ccccc1C(=O)NCCCn1ccnc1)c1ccccc1,1.6,i,-10*,-3,i,i,13%*,i
CC(=O)OC1CC2(C)/C(=N\O)CCC2C2CCc3cc(O)ccc3C12 (stereo not given),1.1,i,-11*,7,i,i,3.2%*,i
O=C(NC1CCCCCCC1)c1ccc(CNc2c(N3CCOCC3)c(=O)c2=O)cc1,-0.16,i,-9.4*,7,i,i,13%*,i
COc1ccc(C(CCN2CCCCC2)c2c(OC)cc(OC)c3c(-c4ccccc4)cc(=O)oc23)cc1 (stereo not given),-2.1,i,-7.1*,·,i,i,38%*,i
O=c1ccn(Cc2ccc(F)cc2)c2ccnc(C(F)(F)F)c12,2.2,i,i,-8,i,i,·,·
CCCCn1c(Oc2ccc(C(=O)OC)cc2)nc2c1c(=O)n(C)c(=O)n2C,-1.5,i,-6.8*,-8,i,i,i,i
O=C(/C=C/c1cn(-c2ccccc2)nc1-c1cccs1)NCCN1CCOCC1,0.95,i,-7.1*,0,i,i,i,i
O=C(Cn1nnc(-c2ccccc2)n1)NCC(=O)Nc1ccc(F)c(F)c1F,·,i,·,·,·,·,·,·
COc1ccc(CNC(=O)CN2C(=O)NC(Cc3ccccc3)(c3ccccc3)C2=O)cc1OC (stereo not given),·,i,·,·,·,·,·,·
CCc1ccc(S(=O)(=O)NCc2cn3cccc(C)c3n2)s1,-3,i,-5.4*,-3,i,i,45%*,i
CCc1cccc(CC)c1NC(=O)c1cccc(S(=O)(=O)N2CCN(C)CC2)c1,0.1,i,-5.8*,-14,i,i,39%*,i
Cc1cccc(C)c1OCc1cc(C(=O)N2CCN(C3CCCC3)CC2)no1,-1.4,i,-6.3*,-9,i,i,53%*,i
COc1cc(C(=O)OCCCN(C)C)cc(OC)c1OC,-0.15,i,i,-8,i,i,·,·
N#C/C(=C(/O)c1ccccc1F)c1nc2cc(C(F)(F)F)ccc2s1,-1.9,i,-5.5*,-9,i,i,48%*,i
SMILES,Kir21 inh,ANO1 activ,CHT block,GPR7 antag,CHT PAM,TMEM16A inh,CHT block conf,HEK293 MPD ctr
COc1ccccc1NC1CCCCC1NS(=O)(=O)c1ccccc1 (stereo not given),0.72,i,i,1,i,i,·,·
Cc1ccccc1OCCC(=O)OCC(=O)Nc1c(F)cccc1F,0.1,i,i,·,i,i,·,·
COc1ccc(/C=C2/SC(=S)N(NS(=O)(=O)c3ccccc3)C2=O)cc1,-0.4,i,-4.9*,-7,i,i,45%*,i
Cc1cccc(N2CCN(C(=O)c3ccc(NS(=O)(=O)c4ccc5[nH]c(=O)[nH]c5c4)cc3)CC2)c1C,0.03,i,-5.1*,-12,i,i,i,i
Cc1ccc[n+](CC(=O)Nc2cc(C(F)(F)F)ccc2N2CCOCC2)c1,-0.1,i,-8*,2,i,i,25%*,i
C[N+](C)(C)CCCN(Cc1ccc2c(c1)OCO2)C(=O)NC1CCCCC1,-1.6,i,i,-13,i,i,·,·
COC(=O)C(Cc1cccc(C)n1)(c1ccccc1)c1ccccc1,-3.5,i,i,-13,i,i,·,·
CC1=C(C(=O)OC2CCCCC2)C(c2ccc(N(C)C)cc2)NC(=O)N1 (stereo not given),-1.3,i,i,-22,i,i,·,·
Cc1ccc(NC(=O)NNC(=O)CN2C(=O)COc3ccccc32)cc1,-0.67,i,i,-2,i,i,·,·
Cc1c(C(=O)N2CCN(c3ccccn3)CC2)sc2ncnc(N3CCN(c4ccccc4)CC3)c12,0.59,i,i,-10,i,i,·,·
